Our source for the Percent Effect values is ChEMBL document CHEMBL3988442, “University of Dundee, Small-Polar-MMV Screening Library” (2021).

The experiment has as its target AMP-activated protein kinase, AMPK (Homo sapiens) (UniProt P54646+O43741+P54619+Q9UGJ0+Q9Y478+Q13131+Q9UGI9). Kind of experiment: AMP-dependent Kinase enzyme assay. An in vitro enzyme assay that detects ADP turnover that is directly proportional to AMPK activity. This uses naive AMPK that is activated during the assay with MK-8722. In kind it is functional. More on the design: scale not given: direction of the effect not stated beside the values. The following applies: 30 µM.
Take `COc1ccc(C2(C(=O)N3CC(c4cccnc4)C3)CC2(C)C)cc1` (stereo not given): the Percent Effect was -5.88%.
As for `CC(NC(=O)NCc1ccccn1)c1cccs1` (stereo not given), the figure is -0.209%; as for `Cc1ccccc1CC(=O)NCc1cnc(CC2CCN(C)CC2)cn1`, 4.22%; as for `CCc1ccc2nc(C)cc(C(=O)N[C@@H]3CNC[C@H]3O)c2c1`, 0.636%.
The figure for `CC(C)(C)CN(CCC#N)C(=O)c1cccc(CC#N)c1` is 4.84%.
As for `Cc1nc(NC(=O)c2c3c(nn2C2CCS(=O)(=O)C2)CCC3)sc1C` (stereo not given), the figure is -4%; as for `c1ccc(CCN2CCC(OCC3CCCCO3)CC2)nc1` (stereo not given), 11.2%.
In the case of `CSC1(CNC(=O)NCc2sccc2C)CCOCC1`, the Percent Effect was -1.64%.
As for `Cc1cc(C(N)=O)ccc1NC(=O)N1CCN(c2cccs2)CC1`, the figure is -2.73%.
The figure for `Cn1cccc1C1CCCN1Cc1noc(C(C)(C)C)n1` (stereo not given) is -15%; for `COCC(=O)N1CCN(C(C)c2ncc(-c3ccccc3)o2)CC1` (stereo not given) it is 2.58%.
On to `O=C(O)c1ccn(-c2cccc(NC(=O)c3ccccc3Cl)c2)n1`, for which the Percent Effect was 0.768%.
As for `CC1(C)OC(=O)N(CCCC(=O)c2ccc(F)cc2)C1=O`, the figure is -8.28%.
The figure for `CCC(NC(=O)c1cc(NC(C)=O)ccc1Cl)c1cc(C)ccn1` (stereo not given) is 2.39%.
The figure for `Cc1cc(C)c2[nH]c(C(=O)NCCN3CCCC3=O)c(C)c2c1` is 13.3%; for `CCc1ccc(CN2CCN(c3ccc(C#N)cc3)C(=O)C2)nc1` it is 3.08%; for `NC(=O)C1CCCN1Cc1nccn1CC(F)(F)F` (stereo not given) it is 1.35%.
Turning to `Cc1ccc2nc(C(=O)N3CC(n4nc(C)cc4C)C3)cn2c1`, the Percent Effect is -4.01%.
As for `CN1CCN(C(=O)CCn2ncc3ccccc32)CC(C(N)=O)C1` (stereo not given), the figure is 7.38%.
The figure for `Cc1nsc(C(=O)NCCc2ccccc2)n1` is 3.51%; for `O=C(c1ccc(-n2cnnc2)cc1Cl)N1CCCC2(CCNC2)C1` (stereo not given) it is 0.724%; for `Cc1cc(N2Cc3cnn(CCO)c3C2)nc(-c2ccccc2O)n1` it is 28.4%.
Consider `CC1(C)Cc2nc(C(C)(C)C)ncc2C(NC(=O)CN)C1` (stereo not given), for which the Percent Effect was -5.88%.
For the compound `CC(=O)N1CCCC1(C(=O)N1CCCC1)c1cnccn1` (stereo not given), the Percent Effect is -0.265%.
The figure for `CN(CCc1ncnn1C1Cc2ccccc2C1)C1CCS(=O)(=O)C1` (stereo not given) is -4.47%; for `Cn1ccnc1CNC(=O)CC1CCCCO1` (stereo not given) it is -3.14%.
As for `Oc1ccc(N2CCC(Cc3ccccc3)CC2)nn1`, the figure is 9.16%; as for `COc1ccc(Oc2cc(CN)ccn2)cc1`, -36.1%.
The figure for `O=S(=O)(c1cn[nH]c1)N1CCC(O)(CN2CCOCC2)C1` (stereo not given) is 3.92%; for `CN(C)c1nccnc1C1CCN(C(=O)C2(C)CCCCN2C)CC1` (stereo not given) it is 9.26%.
In the case of `COc1nc2c(cc1C(=O)NC(C)Cc1cc(C)n[nH]1)CCC2` (stereo not given), the Percent Effect was -15.8%.
For the compound `O=C(Nc1ccccc1OCCc1ccccn1)N1CCOCC(O)C1` (stereo not given), the Percent Effect was 2.87%.
As for `O=C(NCC1CCS(=O)(=O)C1)N(Cc1ccncc1)C1CC1` (stereo not given), the figure is -5.47%.
On to `COC(CNC(=O)c1ccc(NC(C)=O)cc1)c1cccc(Cl)c1` (stereo not given), for which the Percent Effect worked out at 1.2%.
The figure for `CCCc1cc(C(=O)NC(COC)c2ccnn2C)no1` (stereo not given) is -16.8%.
As for `OCCCNc1cccc(COC2CCCCC2)c1`, the figure is -15.3%; as for `Cc1c(NC(=O)c2ncn[nH]2)cccc1C(=O)NC(C)(C)C`, 5.84%; as for `COc1ccccc1C(C)(C)NC(=O)c1cc(NC(C)=O)ccc1F`, -6.77%.
As to `CC(=O)NC1CCCN(c2nc3ccccc3cc2CO)C1` (stereo not given), the Percent Effect is 3.71%.
The figure for `COc1ncc(CN2CCC3(CCNC(=O)CC3)CC2)cn1` is -1.6%.
